{"source": "PubChem BioAssay AID2057", "about": "(The Scripps Research Institute Molecular Screening Center, 2009)", "note": "In all, about 320,000 compounds went through this assay and about 2,100 (0.66%) were called active.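 Rule for the calls: active = inhibition above the mean inhibition of all tested compounds plus 3 SD, set per campaign (cut at about 40% in these data); inactive = the rest.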 The list comes from a sample in which actives are over-represented; it also holds similar structures and randomly drawn compounds.", "data": [{"biological_target": "Induced myeloid leukemia cell differentiation protein Mcl-1 (Homo sapiens) (UniProt Q07820)", "sequence (Q07820 whole entry, looked up)": "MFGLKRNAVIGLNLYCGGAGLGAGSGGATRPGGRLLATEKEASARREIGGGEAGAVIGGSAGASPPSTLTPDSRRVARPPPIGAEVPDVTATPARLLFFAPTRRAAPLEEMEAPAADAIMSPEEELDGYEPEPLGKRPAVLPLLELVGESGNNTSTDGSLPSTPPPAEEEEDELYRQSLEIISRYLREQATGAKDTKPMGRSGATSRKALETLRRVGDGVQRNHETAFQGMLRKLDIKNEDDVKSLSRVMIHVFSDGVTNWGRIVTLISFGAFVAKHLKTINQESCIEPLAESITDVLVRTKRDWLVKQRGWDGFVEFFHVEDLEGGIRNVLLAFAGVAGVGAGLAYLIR", "test": "inhibitors of MCL1 binding to BIM-BH3, primary screen, biochemical, fluorescence polarization (AID 2057);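 note: 0% = DMSO wells and 100% = unlabeled Bim-BH3 peptide control; higher means more loss of mP so more displacement of Bim peptide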", "conditions": "GST-MCL1 / FITC-Bim-BH3 fluorescence polarization; at 10.9 µM; hits give high values", "values": [{"smiles": "CCn1c(SCc2ccccc2)nc2cc(OC)c(OC)cc2c1=O", "inhibition": "3.42% (inactive)"}, {"smiles": "CN(c1ccc(OCC(=O)O)cc1)S(=O)(=O)c1ccc2ccccc2c1", "inhibition": "15.4% (inactive)"}, {"smiles": "CC(C)c1csc(CN2CCC(CO)(Cc3ccccc3)CC2)n1", "inhibition": "8.03% (inactive)"}, {"smiles": "c1ccc(CSc2nnc(-c3ccco3)c(-c3ccco3)n2)cc1", "inhibition": "82.3% (active)"}, {"smiles": "CCn1c(=S)sc2c(=O)n(CC(=O)Nc3cccc(Br)c3)c(C)nc21", "inhibition": "-2.89% (inactive)"}, {"smiles": "CC1=C(C(=O)OC(C)(C)C)C(c2ccc(Br)cc2)NC(=O)N1CCCC(=O)O", "note": "(centres undefined)", "inhibition": "2.27% (inactive)"}, {"smiles": "CCN(CC(=O)NC1CCS(=O)(=O)C1)S(=O)(=O)c1ccccc1", "note": "(centres undefined)", "inhibition": "-7.02% (inactive)"}, {"smiles": "COc1ccc(Cl)cc1NC(=O)CCS(=O)(=O)c1ccc(Br)cc1", "inhibition": "42.9% (active)"}, {"smiles": "COC(=O)c1c(NC(=O)c2ccc(S(=O)(=O)N3CCOCC3)cc2)sc2c1CCN(C(C)C)C2", "inhibition": "-0.44% (inactive)"}, {"smiles": "O=C(CNC(=O)c1ccccc1F)c1ccc(Br)cc1", "inhibition": "-5.03% (inactive)"}, {"smiles": "Cc1ccc(C(O)P(=O)(OC(C)C)c2ccc(N(C)C)cc2)cc1", "note": "(centres undefined)", "inhibition": "-0.54% (inactive)"}, {"smiles": "COc1ccc(NS(=O)(=O)c2ccc(F)cc2F)cn1", "inhibition": "8.27% (inactive)"}, {"smiles": "CCCCC(NS(=O)(=O)c1ccc(C)cc1)C(=O)Oc1ccc2c3c(c(=O)oc2c1)CCC3", "note": "(centres undefined)", "inhibition": "1.03% (inactive)"}, {"smiles": "CCOc1ccc(NC(=O)CN(C)C(=O)Cn2c(=O)cnc3ccccc32)cc1OCC", "inhibition": "3.26% (inactive)"}, {"smiles": "CCOc1ccc2nc(N3CCCN(C(=O)Nc4ccccc4C)CC3)c(C#N)cc2c1", "inhibition": "48.6% (active)"}, {"smiles": "CN(C)c1ccc(Nc2c3c4c(cccc4n(C)c2=O)C(=O)c2ccccc2-3)cc1", "inhibition": "55.2% (active)"}, {"smiles": "COC(=O)CCCCCN1C(=O)NC(c2ccc(-c3ccccc3)cc2)C(C(=O)OCc2ccccc2)=C1C", "note": "(centres undefined)", "inhibition": "6.48% (inactive)"}, {"smiles": "Cc1cc(-c2csc(N)n2)c(C)n1Cc1ccccc1", "inhibition": "6.96% (inactive)"}, {"smiles": "CCCC1=Nc2cc(C(=O)NCc3ccco3)ccc2Sc2ccccc21", "inhibition": "-1.97% (inactive)"}, {"smiles": "CC1CCCN(C(=O)c2cc(-c3ccco3)nc3ccccc23)C1", "note": "(centres undefined)", "inhibition": "7.17% (inactive)"}, {"smiles": "Cn1ccs/c1=N\\S(=O)(=O)c1ccc(C(C)(C)C)cc1", "inhibition": "5.09% (inactive)"}, {"smiles": "CC(NCc1nc2ccccc2n1C)C12CC3CC(CC(C3)C1)C2", "note": "(centres undefined)", "inhibition": "-2.96% (inactive)"}, {"smiles": "CC(OC(=O)c1ccccc1NCCO)C(=O)Nc1ccnn1C(C)C", "note": "(centres undefined)", "inhibition": "1.18% (inactive)"}, {"smiles": "CCCSC(=S)NC1CCS(=O)(=O)C1", "note": "(centres undefined)", "inhibition": "2.09% (inactive)"}]}]}
